# Source: PubChem (Broad Institute)
# aSyn 5UTR act = Activators via SNCA 5'UTR binding, MLPCN; alpha-synuclein 5'UTR reporter, activators screen; activity score, % (tested at 7.5 µM), hits read low; 300,000 compounds, 7.1% hits; AID 1814; in the data active means activity score below about -60%
# Hits are given with their value; 0 = inactive. The list is a sample of the results.
SMILES,aSyn 5UTR act
Nc1nonc1-n1nnc(C(=O)N/N=C/c2ccc(OCc3ccccc3F)cc2)c1CN1CCCCC1,-111
O=C(Nc1ccccc1)Nc1cccc2cccnc12,-178.1
COc1ccc(-c2csc(N(C)C(=O)c3cccs3)n2)cc1,-125.7
COc1cccc(-c2cc(C(=O)NCc3ccco3)no2)c1,-97
COc1ccc(OCCCC(=O)Nc2ccc3c(c2)OCCO3)cc1,-131.6
O=C(NCc1cccs1)c1cc(-c2ccc(O)cc2)on1,-157
O=C(Nc1ccc(Cl)cc1)Nc1ccccc1Sc1ncc([N+](=O)[O-])s1,-90.4
Cc1ccc(C2=CC(c3cccs3)n3nnnc3N2)cc1 (stereo not drawn),-186.9
Cc1cc(C)c(-c2nc3ccccc3s2)[nH]1,-190.2
C/C(=N\NC(=O)c1ccn(C)n1)c1cccc(NC(=O)c2ccc(C)s2)c1,-101
Clc1ccc(C2=Nc3cc(Cl)ccc3OC2)cc1,-206
Cc1ccc(C(=O)Nc2ccc(OCc3ccccc3)cc2)s1,-107.2
COc1ccc(OC)c(Cc2nnc(CCC(=O)N3CCN(C4CCCC4)CC3)o2)c1,-74.0
N#Cc1cc(C#N)c(N2CCN(c3ccccn3)CC2)nc1N,-204
O=C1N(Cc2ccc(F)cc2)CCN1c1ccc(F)cc1,-81.4
O=C(C1CC(c2ccc(F)cc2)=NO1)N1CCCCC1 (stereo not drawn),-141.2
O=C(C1=C(O)C(=O)N(c2ncccn2)C1c1ccc(Cl)c(Cl)c1)c1ccco1 (stereo not drawn),-81.4
CCOc1ccc(-c2nc(CSc3nnc(N)s3)cs2)cc1,-90.3
CC(=O)Nc1ccc(N=C(C2=C(O)c3ccccc3C2=O)c2ccccc2)cc1,-63.7
Cc1csc(NC(=O)c2cccnc2Cl)n1,-76.5
CC1=NN(c2ccc(C)cc2)C(=O)/C1=C\c1ccc(Br)s1,-66
COc1ccc(NC(=O)Nc2ccc3nccnc3c2)cc1,-122
O=C(c1ccc(Cl)cc1)C(CN1CCCC1)c1ccccc1 (stereo not drawn),-155.3
COC(=O)c1sc(NC(=S)NC(=O)c2cccc(C)c2)nc1C,-144
CCOC(=O)c1ccc(COc2ccc(C(C)C)cc2)o1,-129
SMILES,aSyn 5UTR act
COc1ccc(C)cc1NC(=O)c1nnn(Cc2cccc(C(F)(F)F)c2)c1N,0
Oc1ccc(O)c(-c2cnns2)c1,-71
Cc1ccc(NC(=O)CNCc2ccccc2)c(Br)c1,-68
Cc1sc(NC(=S)NC(=O)C(C)(C)C)c(C(N)=O)c1C,-67.5
COc1ccc2oc(=N)c(C(=O)Nc3ccccc3Cl)cc2c1,-209
Cc1ccc(NC(=O)c2ccc(OC(=O)CCN3C(=O)c4ccccc4C3=O)cc2)cc1,-146
Nc1nc(Cl)nc2c1ncn2C1CC(O)C(CO)O1 (stereo not drawn),0
N#CC1=C(N)Oc2cc(N)ccc2C1c1cccc(F)c1 (stereo not drawn),-137
CCOC(=O)N/N=C\c1ccc(OC/C=C/c2ccccc2)cc1,-73
COC(=O)c1ccc(OCc2cc(=O)n3ccsc3n2)cc1,-134
Cc1ccc(C)c(N(CC(=O)Nc2ccc(-c3nc4ccc(C)cc4s3)cc2)S(C)(=O)=O)c1,-80
CCOc1cccc(-c2nnc3n2N=C(c2cc(OC)ccc2OC)CS3)c1,0
O=c1c(-c2nc3ccccc3s2)cccn1Cc1ccc(Cl)cc1,-110.8
O=C(C1=C[C@@H](c2csc3ccccc23)C[C@@H](OCc2ccc(CO)cc2)O1)N1CCN(Cc2ccc3c(c2)OCO3)CC1,0
O=C(CCN1C(=O)c2cccc3cccc(c23)C1=O)N1CCOCC1,-101.8
CC1CCN(C(=O)CCc2nnc(-c3ccccc3)o2)CC1,-106
Cc1ccc2nc(NC(=O)Cn3cc4c(n3)CCCCC4)sc2c1,-108.0
CN(C)c1ccc(NC(=O)Nc2cccc(Cl)c2)cc1,-137.6
CCOC(=O)c1c(C)[nH]c(C=Nc2ccc(OC)cc2)c1O,-96
O=C(Nc1ccc2c(c1)OCO2)c1ccc(Br)s1,-240
CSc1nc(N)nc(SCC(=O)Nc2cccc(F)c2)c1C#N,-73.2
Cc1nc2ccc3nc(NC(=O)c4ccco4)sc3c2s1,-152
CC(C)(C)C1CCC(OC(=O)CN2CCOCC2)CC1 (stereo not drawn),-108
O=C(c1ccco1)N1CCN(C(=O)N2c3ccccc3Sc3ccccc32)CC1,0
CCOc1ccc(NC(=O)Nc2ccccc2SC)cc1,-141.7
SMILES,aSyn 5UTR act
O=C1Nc2ccc3sc4ccccc4c3c2C1=O,-69
C=CCn1c(=N)n(CC(=O)c2cccc([N+](=O)[O-])c2)c2ccccc21,-77.0
C(=C\c1ccc2ccccc2n1)/c1ccccc1,0
Cc1nc(NC(=O)CCc2ccccc2)sc1C,-86
CN(C)C(=O)c1cc(C(=O)c2ccc(Cl)cc2Cl)c[nH]1,-94.2
COc1ccc(C(=O)/C=C/C(=O)N(CC(=O)NC2CCCCC2)Cc2cccs2)c(O)c1,0
O=C(Nc1cccc(Cl)c1)c1cnc[nH]1,-86.9
Cc1ccc2nc(NC(=O)Cc3cccs3)sc2c1,-165.9
O=C(NCc1ccco1)c1cc(-c2ccc3c(c2)OCO3)on1,-97
CCc1ccc(OCC(=O)NC2CCCCC2)c(Br)c1,-119.6
O=C(NCCCCCCOC1=NS(=O)(=O)c2ccccc21)C(=O)Nc1ccccc1,-93
CN(C)c1ccc(/C=C2\SC(=O)N(CCc3nnc(N)s3)C2=O)cc1,0
CC(=O)c1c(C)[nH]c(C(=O)Nc2ccc(Cl)cc2F)c1C,-185.9
COc1ccc2nc(NC(=S)N(C)C)sc2c1,-80.6
Cc1sc(NC(=O)CN2CCCC2)nc1-c1ccc2c(c1)CCN2C(=O)c1cccc(F)c1,-69.4
COc1ccc(OC)c(-c2cc(C(=O)NCc3ccco3)no2)c1,-69
CCC[C@H](CN[C@@H](CNC)[C@H](C)CC)NCCc1cc(C(F)(F)F)cc(C(F)(F)F)c1,0
CCSc1nnc(NC(=O)c2cccs2)s1,-138
CCN1CCN(c2ccc(NC(=O)c3ccc(F)cc3)cc2Cl)CC1,-93.8
Cc1[nH]c2ccccc2c1C(=O)/C=C/c1ccccc1Cl,-452.8
COc1ccc(-c2ccc3sc4ccccc4c(=O)c3c2)cn1,-80.7
CC(=O)c1ccc(OCc2cc(C(=O)N3CCN(c4ccccc4)CC3C)no2)cc1 (stereo not drawn),-163.3
O=C(c1ccco1)N1CCN(Cc2c(F)cccc2Cl)CC1,-75
O=C(CCc1nc2ccccc2s1)OCC(=O)c1ccccc1,-99.9
COc1ccc(-c2cn3cccc(C)c3n2)cc1Br,-259
SMILES,aSyn 5UTR act
CC(C)(C)C(=O)NC(=S)NCCc1ccccc1,-92.0
CCC(=O)Nc1sc(C(=O)Nc2ccccc2F)c(C)c1C(=O)OC,-63.5
CC(C)CC(=O)NC(=S)Nc1sc2c(c1C(N)=O)CCC2,-99.6
CCN(CC)c1ccc(/C=N/NC(=O)c2ccc3nc[nH]c3c2)c(O)c1,0
CC(=O)Nc1ccc2nc(NC(=O)c3cccnc3)sc2c1,-92
CN(C)c1ccc(/C=N/NC(=O)c2sccc2-n2cccc2)cc1,-150
Cc1cc(N2C(=O)C(O)=C(C(=O)c3cc4ccccc4o3)C2c2ccc(OC(C)C)cc2)no1 (stereo not drawn),-91
Cc1ccccc1C(=O)N/N=C/c1cccc2ccccc12,-71.9
O=C(Nc1ccccc1N1CCCC1)c1ccc([N+](=O)[O-])o1,-112.2
COC(=O)C1CC23C=CCN4CCC5(c6ccccc6NC15C2C)C43 (stereo not drawn),0
O=C(Nc1ccc(N2CCOCC2)c(Cl)c1)c1ccco1,-69.0
O=C(CCCN1C(=O)/C(=C/c2ccccc2Cl)SC1=S)NNC(=O)c1ccc(Cl)cc1Cl,0
O=C(Nc1cccc(F)c1)c1ccc(-c2ccccc2Cl)o1,-172.6
Cc1nn(Cc2ccc(Cl)c(Cl)c2)c(C)c1NC(=O)c1cc(-c2ccc3c(c2)OCO3)on1,0
COC(=O)N1N=C(c2ccccc2)CC1(O)C(F)(F)F (stereo not drawn),-64.7
CCOC(=O)c1cn2nc(Oc3ccc(C)cc3)ccc2n1,-75.2
O=C(NCc1ccco1)c1ccc2c(c1)C(=O)c1ccccc1-2,-77
Cc1ccc(C2=NN(S(C)(=O)=O)C(c3ccc4nccnc4c3)C2)cc1 (stereo not drawn),-127
Cc1ccc(NC(=O)Nc2ccc([N+](=O)[O-])cc2)nc1,-113.4
